We go through 20 compounds from PubChem BioAssay (NCATS).

Test [1] addresses Voltage-gated inwardly rectifying potassium channel KCNH2 (Homo sapiens) (UniProt Q12809). As to the kind of experiment: qHTS Assay for Small Molecule Inhibitors of the Human hERG Channel Activity (AID 588834).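 Note: lower thallium flux fluorescence means stronger hERG block; nearly all actives have a fitted effect of over 50% in size.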 Note: potency is the fitted concentration of half-maximal effect. In a few lines: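 hERG block measured as reduced thallium-dye (FluxOR) fluorescence after stimulation buffer addition, read over 2 min. Cells were hERG-BacMam-transduced U2OS exposed to compound ~10 min […]; concentration-response fitted with Hill equation for AC50.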
In general terms: In qHTS, concentration-response curves come from the screen itself.

The target in test [2] is Luciferin 4-monooxygenase (Photinus pyralis) (UniProt P08659). As to the kind of experiment: Biochemical firefly luciferase enzyme assay for NPC (AID 624030). Note: nearly all actives have a fitted effect of over 70% in size. Note: potency is the fitted concentration of half-maximal effect. In a few lines: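 Purified P. pyralis luciferase at 10 nM in 50 mM Tris Acetate (final), luminescence read within 5 minutes of enzyme addition to compounds. Activity normalised to PTC124 versus DMSO; concentration-response curves classed by r2, magnitude and activity.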

The nature of test [3]: S16 Schwann cell viability assay (CellTiter-Glo assay) (AID 624031).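 Note: native untransfected S16 rat Schwann cells; cellular ATP luminescence as a viability measure; series mostly up to about 58 µM; nearly all actives have a fitted effect of over 70% in size.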 Put shortly:
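Cells were seeded at 500-750 per well in phenol red-free DMEM with 10% FBS and left overnight. Compounds or DMSO were pinned in, incubation ran 24 h at 37 °C/5% CO2, then CellTiter-Glo reagent was added and luminescence measured.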
(In general: Cellular ATP, detected with luciferase, serves as a proxy for viable cell number.)

Test [4] in a line: S16 Schwann cell PMP22 intronic element firefly luciferase assay (AID 624032). Note: nearly all actives have a fitted effect of over 30% in size. Note: potency is the fitted concentration of half-maximal effect. In a few lines:
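Rat S16 Schwann cells stably carrying firefly luciferase driven by a PMP22 intronic element, in 10% FBS, treated 24 h at 37 C. ONE-Glo luminescence normalized to PTC124 control and DMSO (0%); curves classed by r2, magnitude and activity.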

Test [5] can be described thus: S16 Schwann cell PMP22 intronic element beta-lactamase assay (AID 624044; calls by dose curve; note: nearly all actives have a fitted effect of over 15% in size). Put shortly:
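Beta-lactamase reporter under a PMP22 intronic regulatory element in stable S16 rat Schwann cells; 24 h compound exposure. 460 nm blue signal normalized between DMSO (0%) and potassium clavulanate, with 535 nm FRET tracking viability; curves classed by r2 and response.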

Results filed as inconclusive are left out. Calls of active or inactive are those of the source. Unless noted, calls come from the whole dose curve; as a rule, active = well fitted curve in the direction sought with a large enough effect; inconclusive = small, poorly fitted or top-dose-only effect, or another doubt; inactive = no such curve, though single readings can be large; an effect the other way counts as inactive or inconclusive.

Sequence of Voltage-gated inwardly rectifying potassium channel KCNH2 (Homo sapiens) (Q12809 whole entry, looked up): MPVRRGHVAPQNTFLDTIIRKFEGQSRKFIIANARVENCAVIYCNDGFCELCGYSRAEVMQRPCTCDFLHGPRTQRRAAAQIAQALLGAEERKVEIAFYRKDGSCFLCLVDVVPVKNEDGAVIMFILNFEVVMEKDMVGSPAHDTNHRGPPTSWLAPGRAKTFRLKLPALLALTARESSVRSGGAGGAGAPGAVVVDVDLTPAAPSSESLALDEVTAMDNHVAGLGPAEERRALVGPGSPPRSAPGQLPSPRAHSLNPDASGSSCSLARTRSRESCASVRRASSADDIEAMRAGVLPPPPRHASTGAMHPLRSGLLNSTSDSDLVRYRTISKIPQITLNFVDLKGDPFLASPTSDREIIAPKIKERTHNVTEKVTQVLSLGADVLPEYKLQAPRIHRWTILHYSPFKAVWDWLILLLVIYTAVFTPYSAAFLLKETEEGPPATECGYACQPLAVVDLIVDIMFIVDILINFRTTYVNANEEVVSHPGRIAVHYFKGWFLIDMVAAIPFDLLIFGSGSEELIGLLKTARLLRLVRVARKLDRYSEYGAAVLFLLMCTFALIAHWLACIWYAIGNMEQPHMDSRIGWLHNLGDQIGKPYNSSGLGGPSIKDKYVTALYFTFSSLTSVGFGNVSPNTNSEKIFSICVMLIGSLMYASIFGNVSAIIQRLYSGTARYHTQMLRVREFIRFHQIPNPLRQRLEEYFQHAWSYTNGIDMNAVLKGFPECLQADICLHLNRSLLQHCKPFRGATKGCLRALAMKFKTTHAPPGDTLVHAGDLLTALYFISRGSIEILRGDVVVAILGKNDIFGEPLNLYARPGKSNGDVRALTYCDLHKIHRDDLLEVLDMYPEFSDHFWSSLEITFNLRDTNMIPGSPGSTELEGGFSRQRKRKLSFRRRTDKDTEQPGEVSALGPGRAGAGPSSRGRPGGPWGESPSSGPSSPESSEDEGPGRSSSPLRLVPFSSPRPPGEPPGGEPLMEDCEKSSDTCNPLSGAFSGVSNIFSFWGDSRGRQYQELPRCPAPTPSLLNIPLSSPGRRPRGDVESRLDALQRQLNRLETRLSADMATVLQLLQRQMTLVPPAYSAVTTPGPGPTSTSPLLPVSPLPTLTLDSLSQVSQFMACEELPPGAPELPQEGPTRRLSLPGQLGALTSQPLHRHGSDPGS
Sequence of Luciferin 4-monooxygenase (Photinus pyralis) (P08659 whole entry, looked up): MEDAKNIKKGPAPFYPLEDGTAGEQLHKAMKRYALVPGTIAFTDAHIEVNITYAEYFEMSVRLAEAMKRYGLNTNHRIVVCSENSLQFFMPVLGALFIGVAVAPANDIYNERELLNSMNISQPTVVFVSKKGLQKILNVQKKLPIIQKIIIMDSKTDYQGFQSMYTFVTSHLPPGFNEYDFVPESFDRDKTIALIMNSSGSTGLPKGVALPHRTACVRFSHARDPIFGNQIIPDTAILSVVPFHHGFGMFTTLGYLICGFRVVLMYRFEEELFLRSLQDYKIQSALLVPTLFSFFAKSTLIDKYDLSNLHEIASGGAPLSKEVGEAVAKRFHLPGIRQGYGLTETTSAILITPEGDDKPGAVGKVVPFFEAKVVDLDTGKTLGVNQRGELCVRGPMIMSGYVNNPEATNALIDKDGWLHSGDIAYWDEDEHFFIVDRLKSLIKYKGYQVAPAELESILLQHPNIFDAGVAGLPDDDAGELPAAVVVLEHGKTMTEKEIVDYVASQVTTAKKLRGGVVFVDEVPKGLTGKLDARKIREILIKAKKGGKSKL

Take `CC(C)C[C@H](NC(=O)[C@H](Cc1ccccc1)NC(=O)c1cnccn1)B(O)O`: the Potency entry in test [1] was “inactive”.

For the compound `Cc1cccc(CN2CCN(C(c3ccccc3)c3ccc(Cl)cc3)CC2)c1` (centres undefined), in test [1], the Potency was 1.26 µM (active).

As to `CN(C)C(=O)COC(=O)Cc1ccc(OC(=O)c2ccc(N=C(N)N)cc2)cc1`, the Potency result in test [1], in test [2], in test [3] and in test [4] was “inactive” in each case.

In the case of `CN1C(C(=O)Nc2ccccn2)=C(O)c2sccc2S1(=O)=O`, the Potency entry in test [1], in test [2], in test [3] and in test [4] was “inactive” each time.

Turning to `O=P(O)(O)C(O)(Cn1ccnc1)P(=O)(O)O`, the Potency result in test [1], in test [2], in test [3], in test [4] and in test [5] was “inactive” each time.

Turning to `CCCCCCCCCCCCCCCCCCCCCCO`, the Potency result in test [1], in test [2], in test [3], in test [4] and in test [5] was “inactive” throughout.

For the compound `O=C(O)c1cccc(-c2noc(-c3ccccc3F)n2)c1`, the Potency entry in test [1], in test [3] and in test [4] was “inactive” each time. The Potency in test [2] is 0.0072 µM (active).

Consider `Cc1cc2c(s1)Nc1ccccc1N=C2N1CCN(C)CC1`, for which the Potency result in test [1], in test [2], in test [3] and in test [4] was “inactive” in each case.

In the case of `CCCOc1ccc2nc(NC(=O)OC)[nH]c2c1`, the Potency result in test [1], in test [2], in test [3] and in test [4] was “inactive” throughout.

For the compound `N=C(N)c1ccc2cc(OC(=O)c3ccc(N=C(N)N)cc3)ccc2c1`, the Potency entry in test [1], in test [2], in test [3] and in test [4] was “inactive” in each case.

Consider `CC1=C(C)C(=O)C(C(CCCCCC(=O)O)c2ccccc2)=C(C)C1=O` (centres undefined), for which the Potency entry in test [1], in test [2], in test [3], in test [4] and in test [5] was “inactive” throughout.

For the compound `Cc1ncc([N+](=O)[O-])n1CC(C)O` (centres undefined), the Potency result in test [1], in test [2], in test [3] and in test [4] was “inactive” throughout.

As to `O=C(NC(Cc1cc(=O)[nH]c2ccccc12)C(=O)O)c1ccc(Cl)cc1` (centres undefined), the Potency result in test [1], in test [2], in test [3] and in test [4] was “inactive” in each case.

As to `CCCCCCCCOc1ccccc1C(=O)Nc1ccc(C(=O)OCC[N+](C)(CC)CC)cc1`, the Potency result in test [1], in test [2], in test [3], in test [4] and in test [5] was “inactive” each time.

As for `Cc1c(C(=O)NN2CCCCC2)nn(-c2ccc(Cl)cc2Cl)c1-c1ccc(Cl)cc1`, the Potency was 2.82 µM (active) in test [1] and 18.1 µM (active) in test [4]. For the same compound, the Potency result in test [2] and in test [3] was “inactive” throughout.

Regarding `N=C(N=C(N)N)N1CCOCC1`, the Potency entry in test [1], in test [2], in test [3] and in test [4] was “inactive” each time.

`O=C(NCCO[N+](=O)[O-])c1cccnc1`: the Potency entry in test [1], in test [2] and in test [3] was “inactive” each time.

Turning to `CCC[C@@H]1C[C@@H](C(=O)N[C@@H]([C@H]2O[C@H](SC)[C@H](O)[C@@H](O)[C@H]2O)[C@@H](C)O)N(C)C1`, the Potency result in test [1], in test [2], in test [3], in test [4] and in test [5] was “inactive” each time.

`C[C@]12CCC(=O)C=C1CC[C@@H]1[C@H]2[C@@H](O)C[C@@]2(C)[C@H]1CC[C@]2(O)C(=O)CO`: the Potency result in test [1], in test [2], in test [3], in test [4] and in test [5] was “inactive” each time.

For `CCN(CC)CCOc1ccc(Cc2ccccc2)cc1`, the Potency in test [1] was 5.01 µM (active). The Potency result in test [2], in test [3] and in test [4] was “inactive” throughout.
